FadD28 binding: M. tuberculosis FadD28 bisubstrate binding inhibition | inhibition, % at 12.5 µM | AID 588549 | 360,000 tested, 0.22% active | FadD28 bisubstrate probe binding, fluorescence polarization; in the data active = inhibition above about 8.5%, passing the limit was not always enough
Rv3671c inh: inhibits the M. tuberculosis serine protease Rv3671c | 320,000 tested, 0.048% active | inhibition, % at 5.96 µM; in the data active = inhibition above about 38%;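 note: extracellular domain of Rv3671c used as enzyme; 0% = enzyme with DMSO and 100% = no enzyme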
FBA Mtb inh: Mtb fructose-bisphosphate aldolase inhibition | P9WQA3 | purified M. tuberculosis FBA, fluorescence read-out | inhibition, % at 1 µM | 360,000 tested, 2.3% active;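 note: 0% = vehicle and 100% = reference inhibitor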
Target sequence (P9WQA3 whole entry, looked up): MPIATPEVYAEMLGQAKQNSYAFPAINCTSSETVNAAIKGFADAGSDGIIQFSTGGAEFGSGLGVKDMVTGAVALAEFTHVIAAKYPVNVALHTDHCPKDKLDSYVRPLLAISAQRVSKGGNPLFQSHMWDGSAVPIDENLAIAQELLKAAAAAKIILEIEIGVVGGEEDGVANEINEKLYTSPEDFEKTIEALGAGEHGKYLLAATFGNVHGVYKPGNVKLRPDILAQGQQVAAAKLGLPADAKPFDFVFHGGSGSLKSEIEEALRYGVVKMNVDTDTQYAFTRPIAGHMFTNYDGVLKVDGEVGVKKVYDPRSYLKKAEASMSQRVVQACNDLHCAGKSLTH
Mtb betalactam: beta-lactam sensitization of Mtb H37Rv | M. tuberculosis H37Rv growth with meropenem, percent inhibition | inhibition, % at 25 µM | 330,000 tested, 0.27% active | AID 434955; call rule not given here;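 note: growth measured after seven days incubation then overnight dye step; 0% = bacteria only wells and 100% = bacteria with antibiotic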
Mtb UGM inh: blocks M. tuberculosis UGM enzyme. inhibition, % at 10 µM. purified UGM, fluorescence polarization probe displacement. P9WIQ1. 320,000 tested, 0.06% active; in the data active = inhibition above about 10%, passing the limit was not always enough
GDH-TPI counter-1: GDH-TPI coupled enzyme inhibition counter-screen | GDH-TPI coupled enzyme counterscreen, NADH absorbance | 360,000 tested, 1.2% active | inhibition, % at 4.8 µM | AID 588335; in the data active = inhibition above about 30%;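 note: 0% = DMSO wells and 100% = wells lacking the enzyme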
Mtb FBA confirm: confirmation of M. tuberculosis fructose-bisphosphate aldolase inhibitors | shares compounds with FBA Mtb inh | purified M. tuberculosis FBA, fluorescence read-out | inhibition, % at 1 µM | 5,600 tested, 78% active | AID 651616;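 note: 0% = vehicle wells and 100% = reference inhibitor wells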
GDH-TPI counter-2: GDH-TPI inhibition counter-screen for FBA inhibitors; shares compounds with FBA Mtb inh; GDH-TPI coupled enzyme counterscreen, fluorescence; inhibition, % at 1 µM; 5,600 tested, 81% active; AID 652141; in the data active = inhibition above about 10%
* hit, by the source's call; x = no result given; + = active, no number. Most compounds without a hit are left out; they make up all but 3.7% or so of the library. Cut-off read from the data, not from the text of the source, unless noted: active = inhibition above about 27%; inactive = the rest.

SMILES | FadD28 binding | Rv3671c inh | FBA Mtb inh | Mtb betalactam | Mtb UGM inh | GDH-TPI counter-1 | Mtb FBA confirm | GDH-TPI counter-2
Nc1ccc(-c2cc(-c3ccc(N)cc3)nc(-c3ccccc3)n2)cc1 | -1 | -1 | 39* | 2 | -5 | 18 | 54* | 28*
Cc1cccc(-n2c(SCC(=O)Nc3nnc(C)s3)nnc2-c2ccoc2C)c1 | -1 | -9 | 46* | 6 | 1 | 6 | 38* | 31*
CCCN(CC(=O)Nc1ccccc1C)C(=O)c1ccc(-c2ccc(C(C)=O)cc2)o1 | -1 | 1 | 73* | -15 | -2 | 31* | -4 | -15
CCN(C(=O)COC(=O)c1cc(-c2cccs2)nc2ccccc12)C1CCS(=O)(=O)C1 (stereo unspecified) | -6 | -2 | 72* | -4 | -2 | 16 | 45* | 45*
Cc1ccccc1N(CC(=O)NC1CCCCC1)C(=O)CCCC(=O)Nc1ccccn1 | -2 | 5 | 1 | -4 | 3 | 5 | x | x
O=[N+]([O-])c1ccc(N2CCOCC2)cc1NCc1ccccc1 | -3 | 4 | -7 | 16 | 0 | 13 | x | x
CCOc1cc(/C=N/N=C2/NC(=O)C(CC(=O)O)S2)ccc1OS(=O)(=O)c1ccc(C)cc1 (stereo unspecified) | -7 | x | -2 | x | x | 13 | x | x
Cc1cc(NC(=O)c2ccc3nccnc3c2)ccc1Br | x | -14 | -3 | -7 | 3 | 4 | x | x
O=C(Nc1nnc2n1CCS2)c1ccc(Br)o1 | 1 | 3 | 105* | 67 | 0 | -8 | 127* | 76*
CSc1ccc(CN2CCC(C)(Oc3cccc(Cl)c3)C2)cc1 (stereo unspecified) | -3 | x | 4 | x | x | 15 | x | x
FC(F)(F)c1cc(-c2ccco2)nc2ncnn12 | -1 | 0 | 27* | 0 | -3 | 17 | 75* | 57*
Cc1cc2nc(-c3ccc[nH]c3=O)n(Cc3ccccc3F)c2cc1C | x | x | 14 | 3 | -4 | -3 | x | x
O=C(O)c1ccccc1-c1ccccc1C(=O)Nc1ccc2c(c1)C(O)c1ccccc1-2 (stereo unspecified) | -3 | x | 5 | x | x | 3 | x | x
CC(=O)Nc1ccc(/C=N/NC(=O)c2cc3ccccc3nc2C)cc1 | -3 | -3 | 0 | 6 | 1 | 26 | x | x
O=C(CN1C(=O)/C(=C\c2ccccc2Br)Oc2ccccc21)NCCCN1CCOCC1 | -15 | -3 | 41* | 8 | -1 | 18 | 58* | 53*
O=C1CC(c2ccccc2)CC2=C1C(c1ccccn1)Nc1ccccc1N2 (stereo unspecified) | 0 | 10 | -2 | 6 | -1 | 28 | x | x
CN(C)c1oc(-c2ccccc2Cl)nc1C#N | -2 | 3 | 20 | 1 | 0 | 10 | x | x
O=C(NCc1ccc(Cl)nc1)c1csc([C@@H]2C[C@H](O)[C@@H](CO)O2)n1 | -2 | x | 5 | x | x | 6 | x | x
CC(=O)Nc1ccc(S(=O)(=O)Nc2nc3ccccc3nc2Nc2ccccc2)cc1 | 2 | 5 | 82* | -4 | 4 | 7 | + | +
O=C(Nc1ccc(Nc2ccncc2)cc1)c1ccc(Nc2ccnc3ccc([N+](=O)[O-])cc23)cc1[N+](=O)[O-] | -1 | -22 | 1 | 100 | 0 | -1 | x | x
COc1cccc(C(=O)N=c2sc3c(C)ccc(OC)c3n2C)c1 | -3 | 3 | -2 | 5 | -6 | -2 | x | x
C[C@H](O)[C@@H]1C(=O)N2CCc3c([nH]c4ccccc34)[C@@H]2C[C@@H]1N(C)Cc1ccc(Cl)cc1 | -4 | x | 6 | x | x | -3 | x | x
Oc1ccc(Br)cc1C=Nc1ccc2c3c(cccc13)CC2 | 0 | 0 | 38* | 9 | x | 6 | + | +
CCN(CC)CCN1C(=O)c2ccccc2NC1c1cccc(F)c1 (stereo unspecified) | -1 | -8 | 51* | 1 | 2 | 8 | 27* | 21*
O=C(Nc1cccc(Cl)c1)Nc1ccccc1C(=O)O | -2 | -3 | 79* | -9 | 0 | 20 | + | 195*
SMILES | FadD28 binding | Rv3671c inh | FBA Mtb inh | Mtb betalactam | Mtb UGM inh | GDH-TPI counter-1 | Mtb FBA confirm | GDH-TPI counter-2
O=c1[nH]cnc2c1ncn2-c1ccc(N(CCO)CCO)cc1 | -1 | x | 1 | x | x | 4 | x | x
COc1cc2c(cc1OC)C1CCc3cc4c(cc3C1N=C2)OCO4 (stereo unspecified) | -3 | x | 2 | x | x | 1 | x | x
Cc1cc(OCC(=O)NCc2cccnc2)c2c3c(c(=O)oc2c1)CCCC3 | -3 | -5 | 106* | -7 | 1 | 4 | 55* | 37*
CCOC(=O)c1cc(-c2ccc(OC(F)F)cc2)nc2c1c(=O)[nH]c(=O)n2C | -1 | -14 | 50* | 0 | -2 | 10 | 159* | 130*
C[C@@H]1CN([C@@H](C)CO)C(=O)CCCn2cc(nn2)CO[C@H]1CN(C)C(=O)c1cc(-c2ccccc2)on1 | -1 | x | -1 | x | x | 7 | x | x
COc1ccc(S(=O)(=O)Nc2c(NC3CCCCC3)c3ccccc3oc2=O)cc1Cl | -11 | -4 | 29* | 7 | 4 | -7 | + | +
CCN(CC)CCN1C(=O)c2ccccc2NC1c1cc(OC)c(OC)c(OC)c1 (stereo unspecified) | -2 | 0 | 107* | 0 | 0 | 9 | + | +
COc1ccc(C=C2CCC3C(=O)CCCC3(C)C2=O)cc1 (stereo unspecified) | 0 | x | 0 | x | x | 25 | x | x
CN(C)CCNC(=O)c1cccc(-c2cnc3c(NC=O)cc(-c4cc(F)c(F)c(F)c4)cn23)c1 | -7 | x | 1 | x | x | 9 | x | x
COC(=O)Cc1c(C)c2ccc(O)c(CN3CCCC(C)C3)c2oc1=O (stereo unspecified) | -3 | 1 | x | -1 | 3 | 10 | x | x
CCSc1nc(-c2ccc(OC)cc2)ccc1C#N | -1 | 2 | 42* | 80 | -2 | 13 | 84* | 80*
COc1ccc(NS(=O)(=O)c2ccc(S(=O)(=O)N3CCOCC3)cc2)cc1 | -2 | -8 | 45* | -5 | 0 | 1 | 149* | 102*
CCCNC(=O)c1c(N)n(CC2CCCO2)c2nc3ccccc3nc12 (stereo unspecified) | 2 | -28 | 99* | 6 | 1 | 15 | 101* | 79*
CCCCNC(=O)C(=O)Nc1ccc2c(c1)N(S(=O)(=O)c1cccs1)CCC2 | 0 | x | 3 | x | x | 17 | x | x
CC1(C)CC(=O)c2cc(OCC(=O)N3CCOCC3)ccc2O1 | 1 | 6 | 48* | -6 | -3 | 15 | + | +
COc1cccc(/C=N/NC(=O)CNC(=O)c2ccncc2)c1O | -1 | -3 | -1 | 1 | -2 | 9 | x | x
CCCCn1nc2cc(C(=O)NCc3ccco3)ccc2c1OCC | 0 | 3 | 27* | -4 | -3 | 10 | -3 | -5
CCN(CC)CCN1C(=O)c2ccccc2NC1c1ccccc1F (stereo unspecified) | -1 | -1 | 68* | -3 | 1 | 7 | 169* | 88*
O=C(O)CCN1C(=O)c2ccc(NC(=O)c3ccco3)cc2C1=O | -3 | 0 | 10 | -2 | -2 | 4 | x | x
Cc1cc(OCC(=O)OCC(=O)N2c3ccccc3NC(=O)C2(C)C)ccc1Cl | -7 | 0 | -3 | -4 | x | -10 | x | x
